22 compounds from PubChem BioAssay (Tox21) can be followed below.

The structures appear in SMILES notation. Inconclusive results are not listed. Where a call stands in place of a potency, no number is given. Active and inactive are the calls of the source. Calls come from the whole dose curve; as a rule, active = well fitted cell-killing curve with a large enough effect in the repeat runs; inconclusive = weak or mixed curves, or effect the other way; inactive = flat fitted curve, though single readings scatter.

A short description of assay [1]: cAMP Responsive Elements (CRE) small molecule antagonists, cell-based qHTS assay: qHTS cell viability counter screen (AID 2060913). Note: nearly all actives have a fitted effect of over 40% in size. Put shortly:
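Cytotoxicity counter screen multiplexed with the CRE-bla antagonist read: HEK293T cells in DMEM with dialyzed FBS and 25 mM HEPES were treated 3 hrs under 0.25 uM final NKH477, then viability measured by CellTiter-Glo luminescence.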
Background: Quantitative high-throughput screening tests each substance at several concentrations.

Assay [2] is described as follows: cAMP Responsive Elements (CRE) small molecule agonists, cell-based qHTS assay: qHTS cell viability counter screen (AID 2060914). Note: nearly all actives have a fitted effect of over 50% in size. The gist of the method:
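Luminescence read-out (CellTiter-Glo, 30 min RT) of ATP-based viability in CRE-bla HEK 293T cells, run in the same wells as the β-lactamase reporter assay after 3 h compound treatment at 37 °C.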

On to `O=C(O)c1cc(N=Nc2ccc([N+](=O)[O-])cc2)ccc1O`, for which the Potency entry in assay [1] and in assay [2] was “inactive” in each case.

For the compound `CC1=C(CC=O)C(C)(C)CCC1`, the Potency entry in assay [1] and in assay [2] was “inactive” each time.

`COc1ccc(C)cc1[N+](=O)[O-]`: the Potency entry in assay [1] and in assay [2] was “inactive” each time.

For `CCCCCCCCCCCCCCC[C@H](O)[C@@H](N)CO`, the Potency entry in assay [1] and in assay [2] was “inactive” throughout.

For the compound `Cc1ccc(N)cc1[N+](=O)[O-]`, the Potency entry in assay [1] and in assay [2] was “inactive” each time.

In the case of `O=S(=O)(O)CCCN1CCOCC1`, the Potency entry in assay [1] and in assay [2] was “inactive” each time.

Take `CCCC(=O)OCC(COC(=O)CCC)OC(=O)CCC`: the Potency result in assay [1] and in assay [2] was “inactive” throughout.

Turning to `ClC(Cl)(Br)Br`, the Potency result in assay [1] and in assay [2] was “inactive” throughout.

Regarding `COc1ccccc1N1CCN(CCCCNC(=O)c2ccc(-c3ccc(C(C)=O)cc3)cc2)CC1`, the Potency result in assay [1] and in assay [2] was “inactive” throughout.

Consider `CCc1ccc(C)cc1`, for which the Potency entry in assay [1] and in assay [2] was “inactive” in each case.

For `CCNCCO`, the Potency result in assay [1] and in assay [2] was “inactive” in each case.

Turning to `Cc1nc2ccccc2s1`, the Potency entry in assay [1] and in assay [2] was “inactive” each time.

In the case of `CCCCc1ccc2nc(NC(=O)OC)[nH]c2c1`, the Potency entry in assay [1] and in assay [2] was “inactive” throughout.

For `C/C=C1\[C@H]2C=C(C)C[C@]1(N)c1ccc(=O)[nH]c1C2`, the Potency result in assay [1] and in assay [2] was “inactive” throughout.

Turning to `Oc1cc2ccccc2cc1O`, the Potency result in assay [1] and in assay [2] was “inactive” in each case.

As to `C=CC(=O)OCCOC(=O)C=C`, the Potency result in assay [1] and in assay [2] was “inactive” each time.

As for `O=C(c1ccccc1)c1ccccc1O`, the Potency entry in assay [1] and in assay [2] was “inactive” each time.

With `CO[C@@]1(NC(=O)CSCC#N)C(=O)N2C(C(=O)O)=C(CSc3nnnn3C)CS[C@@H]21`, the Potency result in assay [1] and in assay [2] was “inactive” throughout.

As to `CC(=O)OCc1ccco1`, the Potency entry in assay [1] and in assay [2] was “inactive” throughout.

For the compound `c1ccc(CC2=NCCN2)cc1`, the Potency entry in assay [1] and in assay [2] was “inactive” each time.

For `CCCCC/C=C\CCC=O`, the Potency result in assay [1] and in assay [2] was “inactive” in each case.

Consider `CCN(O)CC`, for which the Potency entry in assay [1] and in assay [2] was “inactive” in each case.
